In PubChem BioAssay AID1159580 (chemical genetic matrix, 2015):
The whole screen tested about 5,500 compounds, of which about 2,000 (36%) were called active. Inconclusive results (about 18%) are left out. No stated cut-off is given here; in the data, active means normalized growth mostly below about 0.91 (no sharp cut-off); inconclusive means no clear call, values can overlap the other calls; inactive means mostly above about 0.92. This is one part of the list.

Experiment: chemical genetic growth profiling, strain panel (AID 1159580);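 further: tested at 20 µM; growth read once vehicle control cultures reached saturation at 30 °C; 1 = growth at the plate median or of vehicle wells; lower values mean less growth of the strain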
Details: S. cerevisiae deletion strains, growth OD

Measured: normalized growth

CN1CCN(C(=O)OC2c3nccnc3C(=O)N2c2ccc(Cl)cn2)CC1 (centres undefined)
inactive: locus YAL021C, strain ccr4, active compounds read low 1 | locus YAL026C, strain drs2, active compounds read low 0.993 | locus YAL030W, strain snc1, active compounds read low 0.997 | locus YBL061C, strain skt5, active compounds read low 0.99 | locus YBR009C, strain hhf1, active compounds read low 1.01 | locus YBR023C, strain chs3, active compounds read low 0.991 | locus YBR171W, strain sec66, active compounds read low 0.997 | locus YBR231C, strain swc5, active compounds read low 0.979 | locus YBR279W, strain paf1, active compounds read low 1.01 | locus YCL011C, strain gbp2, active compounds read low 1 | locus YCL016C, strain dcc1, active compounds read low 0.994 | locus YCL069W, strain vba3, active compounds read low 1 | locus YCR088W, strain abp1, active compounds read low 0.996 | locus YDL005C, strain med2, active compounds read low 0.99 | locus YDL040C, strain nat1, active compounds read low 0.981 | locus YDR001C, strain nth1, active compounds read low 0.992 | locus YDR069C, strain doa4, active compounds read low 0.991 | locus YDR137W, strain rgp1, active compounds read low 0.998 | locus YDR159W, strain sac3, active compounds read low 1.01 | locus YDR195W, strain ref2 0.959 | locus YDR297W, strain sur2, active compounds read low 0.979 | locus YDR334W, strain swr1, active compounds read low 0.983 | locus YDR335W, strain msn5, active compounds read low 1 | locus YDR392W, strain spt3, active compounds read low 1.02 | locus YEL003W, strain gim4, active compounds read low 1 | locus YEL037C, strain rad23, active compounds read low 0.994 | locus YEL061C, strain CIN8 (second series), active compounds read low 0.993 | locus YER015W, strain faa2, active compounds read low 0.99 | locus YER016W, strain bim1, active compounds read low 1.01 | locus YER111C, strain swi4, active compounds read low 1 | locus YER155C, strain BEM2 (second series), active compounds read low 0.999 | locus YFR010W, strain ubp6, active compounds read low 0.987 | locus YGL167C, strain pmr1, active compounds read low 0.986 | locus YGL173C, strain kem1, active compounds read low 0.976 | locus YGL227W, strain vid30, active compounds read low 0.976 | locus YGL240W, strain doc1, active compounds read low 1 | locus YGL253W, strain hxk2, active compounds read low 0.994 | locus YHR013C, strain ard1, active compounds read low 0.98 | locus YHR027C, strain rpn1, active compounds read low 1 | locus YHR030C, strain SLT2, active compounds read low 1.02 | locus YHR079C, strain IRE1, active compounds read low 1.01 | locus YHR142W, strain chs7, active compounds read low 1.01 | locus YJL092W, strain hpr5, active compounds read low 0.984 | locus YJL095W, strain BCK1 (second series), active compounds read low 0.97 | locus YJL095W, strain BCK1, active compounds read low 1.01 | locus YJL115W, strain asf1, active compounds read low 0.995 | locus YJL129C, strain trk1, active compounds read low 0.956 | locus YJL154C, strain vps35, active compounds read low 0.993 | locus YJL164C, strain tpk1, active compounds read low 1.01 | locus YJL166W, strain qcr8, active compounds read low 0.998 | locus YJL187C, strain SWE1, active compounds read low 0.994 | locus YJR066W, strain TOR1, active compounds read low 0.935 | locus YKL160W, strain elf1, active compounds read low 0.984 | locus YKR026C, strain gcn3, active compounds read low 0.988 | locus YKR091W, strain srl3, active compounds read low 0.995 | locus YLL001W, strain dnm1, active compounds read low 0.971 | locus YLL026W, active compounds read low 1 | locus YLL041C, strain sdh2, active compounds read low 1.01 | locus YLR027C, strain aat2, active compounds read low 1 | locus YLR113W, strain HOG1, active compounds read low 1 | locus YLR221C, strain rsa3, active compounds read low 0.987 | locus YLR258W, strain gsy2, active compounds read low 1.01 | locus YLR262C, strain YPT6 (second series), active compounds read low 1 | locus YLR320W, strain mms22, active compounds read low 1.01 | locus YLR342W, strain FKS1, active compounds read low 0.995 | locus YLR357W, strain rsc2, active compounds read low 0.978 | locus YLR370C, strain arc18, active compounds read low 0.998 | locus YLR384C, strain iki3, active compounds read low 0.994 | locus YML120C, strain ndi1, active compounds read low 0.985 | locus YMR058W, strain fet3, active compounds read low 1 | locus YMR125W, strain sto1, active compounds read low 0.946 | locus YMR129W, active compounds read low 1 | locus YMR205C, strain PFK2, active compounds read low 0.99 | locus YMR231W, strain pep5, active compounds read low 0.99 | locus YNL071W, strain lat1, active compounds read low 1 | locus YNL183C, strain NPR1, active compounds read low 0.957 | locus YNL209W, strain ssb2, active compounds read low 1.01 | locus YNL248C, strain rpa49, active compounds read low 0.989 | locus YNL322C, strain KRE1 (second series), active compounds read low 0.976 | locus YNR049C, strain mso1, active compounds read low 1 | locus YOR001W, strain rrp6, active compounds read low 0.973 | locus YOR070C, strain gyp1, active compounds read low 0.998 | locus YOR080W, strain dia2, active compounds read low 0.987 | locus YOR083W, strain WHI5, active compounds read low 0.983 | locus YOR106W, strain vam3, active compounds read low 0.98 | locus YOR231W, strain MKK1, active compounds read low 1.01 | locus YOR265W, strain rbl2, active compounds read low 0.993 | locus YOR270C, strain vph1, active compounds read low 0.967 | locus YOR290C, strain snf2, active compounds read low 1.01 | locus YPL051W, strain arl3, active compounds read low 0.988 | locus YPL078C, strain atp4, active compounds read low 0.979 | locus YPL106C, strain sse1, active compounds read low 1.05 | locus YPL240C, strain hsp82, active compounds read low 1 | locus YPL256C, strain CLN2, active compounds read low 1.01
